Data: PubChem BioAssay
A number with no mark means an inactive call. No rule for the calls is given here.

Each compound was assayed against Pantothenate synthetase (Mycobacterium tuberculosis (strain ATCC 25618 / H37Rv)) (UniProt P9WIL5) (assay: Coupled enzyme confirmation of inhibitors against recombinant Mtb PanC (AID 375;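 also: 0% = full reaction with vehicle and 100% = no enzyme background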)). Conditions: coupled enzyme assay; at 10 µM, hits give high values.
Pantothenate synthetase (Mycobacterium tuberculosis (strain ATCC 25618 / H37Rv)), sequence (P9WIL5 whole entry, looked up): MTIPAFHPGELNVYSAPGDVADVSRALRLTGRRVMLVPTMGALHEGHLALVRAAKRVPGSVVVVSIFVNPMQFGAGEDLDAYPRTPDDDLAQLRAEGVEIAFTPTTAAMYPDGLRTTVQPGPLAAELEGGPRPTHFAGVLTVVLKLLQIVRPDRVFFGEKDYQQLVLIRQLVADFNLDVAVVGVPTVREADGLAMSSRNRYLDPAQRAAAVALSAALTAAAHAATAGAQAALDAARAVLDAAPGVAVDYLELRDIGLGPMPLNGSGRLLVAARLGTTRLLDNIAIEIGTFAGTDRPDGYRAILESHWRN

Row | Compound | inhibition [%]
1 | O=c1[nH]c(/C(=N\O)c2ccccc2)no1 | 0
2 | CCOC(=O)Cn1nc(-c2ccc(C)cc2)ccc1=O | 0
3 | O=C(Nc1ccccc1)c1cccnc1N1CCOCC1 | 0
4 | CCCCn1c(NC(=O)CC)c(C#N)c2nc3ccccc3nc21 | 4
5 | C=Cn1c(C(=O)O)cc(CC)c1-c1ccccc1 | 9
6 | Cc1ccc(C)c(-c2nc3cc(N)ccc3o2)c1 | 0
7 | CCOC(=O)c1ccccc1NC1CC(=O)N(c2ccccc2C)C1=O (stereo not given) | 0
8 | Clc1ccc(Cl)c(-c2ccc(/C=N/c3ncn[nH]3)o2)c1 | 4
9 | O=c1c2nnn(Cc3ccccc3)c2ncn1-c1ccccc1 | 0
10 | CCCN(CCC)CCNS(=O)(=O)c1ccc2c(c1)oc(=O)n2C | 2
11 | COc1ccc(OC)c(Nc2cc(-c3ccccc3)nc(N)n2)c1 | 1
12 | N=c1c[n+](N2CCOCC2)[n-]o1 | 0
13 | C=CCn1cnc2c(NCc3ccccc3)ncnc21 | 4
14 | COc1ccc(C2CC(c3ccccc3)Nc3nc(NC(=O)c4cccs4)nn32)cc1 (stereo not given) | 0
15 | c1ccc2c(-c3nc(C4CCCCC4)no3)cc(-c3ccncc3)nc2c1 | 1
16 | O=C(NCC1CCCO1)C1CCN(c2ccc(S(=O)(=O)N3CCCC3)cc2)CC1 (stereo not given) | 0
17 | CCOC(=O)c1c(NC(=O)CSc2nnc(-c3cccnc3)o2)sc(C)c1C | 4
18 | O=C(NCCO)c1cc2ccccc2cc1O | 0
19 | CCN(CC)S(=O)(=O)c1ccc(N2CCCC2)c(C(=O)OCC(=O)/C(C#N)=C(\C)N)c1 | 6
20 | CCC1SC2=NC(C)=C(C(=O)OC)C(c3ccc(C)cc3)N2C1=O (stereo not given) | 7

Row | Compound | inhibition [%]
21 | O=C(Nc1cc(C(F)(F)F)ccc1Cl)C1CCN(c2nnc(-n3cccc3)s2)CC1 | 3
22 | CN(C)CCCN1c2ccccc2Sc2ccccc21 | 0
23 | CCOc1cc(C2CC(=O)N3CN(C4CCCCC4)CSC3=C2C#N)ccc1O (stereo not given) | 0
24 | CCOC(=O)C1CCN(S(=O)(=O)c2cccc(-c3csc(C)n3)c2)CC1 | 0
25 | COc1ccc(C)cc1S(=O)(=O)Nc1cccnc1 | 0
26 | O=C(c1cnsn1)N1CCN(c2ccccn2)CC1 | 0
27 | O=C(Cn1nc(-c2ccc(Cl)cc2)ccc1=O)NCCCN1CCN(Cc2ccccc2)CC1 | 2
28 | Cc1cccc2cc(C#N)c(SCCN3CCCCC3)nc12 | 0
29 | O=S(=O)(NCC1CCCO1)c1cccc(C(F)(F)F)c1 (stereo not given) | 0
30 | COC(=O)Nc1sccc1C(=O)Nc1sccc1C(=O)OC | 0
31 | O=C(CN1CCN(Cc2ccc3c(c2)OCO3)CC1)N1CCc2[nH]c3ccc(F)cc3c2C1 | 0
32 | CCN1C(=O)CC(C(=O)Nc2ccc(F)cc2)SC1=Nc1ccc2c(c1)OCO2 (stereo not given) | 6
33 | O=C(CCN1CCOCC1)Nc1ccc2c(c1)CCC2 | 4
34 | C=CCSc1nnc2n(CCc3ccccc3)c(=O)c3c4c(sc3n12)COC(C)(C)C4 | 0
35 | CCN(CC)CCN1C(=O)C(O)=C(C(=O)c2ccco2)C1c1ccccn1 (stereo not given) | 8
36 | CCOCCCNC(=O)C1CCN(C(=O)Nc2ccc(Cl)cc2)CC1 | 3
37 | COc1cc(C2Nc3cccc4cccc(c34)N2)cc(OC)c1O | 0
38 | Cc1ccc(NC(=O)C2CCCN2C(=O)Oc2ccccc2)cc1 (stereo not given) | 1
39 | OC(CCCN1CCC(O)(c2ccc(Cl)cc2)CC1)c1ccc(F)cc1 (stereo not given) | 5
40 | CC12CCC(C(=O)N3CCCCC3)(CC1=O)C2(C)C (stereo not given) | 0
